The structures appear in SMILES notation. Inconclusive results are not listed. Entries that show only a call come without a potency. Values without a mark were called inactive. Active and inactive are the calls of the source. Calls come from the whole dose curve; as a rule, active = well fitted cell-killing curve with a large enough effect in the repeat runs; inconclusive = weak or mixed curves, or effect the other way; inactive = flat fitted curve, though single readings scatter.
Potency is the fitted concentration of half-maximal effect.

A short description of the test: qHTS RealTime-Glo MT Cell Viability Assay in HepG2 cells - 40 hour (AID 1224870). Note: nearly all actives have a fitted effect of over 50% in size. The following applies: RealTime-Glo luminescence; series mostly up to 76.8 µM. The source says: National Center for Advancing Translational Sciences [NCATS]
NIH Chemical Genomics Center [NCGC]
U.S. Environmental Protection Agency [EPA]
National Institutes of Environmental Health Sciences [NIEHS]
National Toxicology Program [NTP]
U.S. Food and Drug Administration [FDA]
Measure of cell viability is critical in the cell-base assay. Analysis of cell viability is necessary for the characterization of cell responses to cytotoxic drugs and environmental stress. A RealTime-Glo MT Cell Viability Assay to monitor cell viability in real time of continues cell culture during 40 hours of compound treatment was used to screen Tox21 10K library compounds in HepG2 cells. The RealTime-Glo MT Cell Viability Assay is a nonlytic, homogeneous, bioluminescent method to measure cell viability in real time using a simple, plate-based method. The assay involves adding NanoLuc luciferase and a cell-permeant prosubstrate to cells in culture. Viable cells reduce the proprietary prosubstrate to generate a substrate for NanoLuc luciferase. This substrate diffuses from cells into the surrounding culture medium, where it is rapidly used by the NanoLuc Enzyme to produce a luminescent signal. The signal correlates with the number of viable cells, making the assay well suited for cytotoxicity studies.
Tox21 Assay Protocol Summary:
The mixture of HepG2 cell suspension and reagents were dispensed at 600cells/6 ul/well in 1536-well tissue culture treated black solid bottom plates using a Multidrop dispenser. After the assay plates were incubated at a 37 C/5% CO2 incubator for 5 hours, 23 nL of compounds dissolved in DMSO, positive and negative controls was transferred to the assay plate by a pintool work station. The plates were incubated at 37 C for 40 hours. The luminescence intensity were measured at 0h, 8h, 16h, 24h, 32h and 40h time points using ViewLux plate reader during compound treatment.
A general note: Quantitative high-throughput screening tests each substance at several concentrations.
With `COc1ccc2sc(C(=O)Nc3nnn[nH]3)c(OC(C)C)c2c1`, the Potency entry was “inactive”. With `CN(C)CCCN1c2ccccc2CCc2ccccc21`, the Potency result was “inactive”. Same read-out and setting: then `C=CC(C)(CCC=C(C)C)OC(=O)/C=C/c1ccccc1` (stereo not given), with “inactive”. With `COCC(=O)O[C@]1(CCN(C)CCCc2nc3ccccc3[nH]2)CCc2cc(F)ccc2[C@@H]1C(C)C`, the Potency is 10.7 µM (active). Take `C/C=C/C=N/NC(=O)c1ccncc1`: the Potency result is “inactive”. Consider `CCCCCCCCC(C)=O`, for which the Potency entry is “inactive”.

In the case of `O=C(O)CCCCCCC(=O)O`, the Potency entry is “inactive”. Regarding `Cc1cccc(C)n1`, the Potency result was “inactive”. Still for that read-out and setting: then `O=C1NCCN1CCN1CCC(c2cn(-c3ccc(F)cc3)c3ccc(Cl)cc23)CC1`, with 26.8 µM (active).

In the case of `COc1cccc(O)c1`, the Potency result is “inactive”. Same read-out and setting: the entry for `Cc1cnccn1` is “inactive”.

Take `CC(C)CCOCCC(C)C`: the Potency entry is “inactive”. Still for that read-out and setting: then `CCCCCCCCCCCCOC(=O)c1cc(O)c(O)c(O)c1`, with 54.9 µM (active); and `C=CC(=C)CCC=C(C)C`, with “inactive”; and `C=C(C)CCCC`, with “inactive”. Turning to `CN1CN(C)CN(C)C1`, the Potency entry was “inactive”. For the compound `CC(=O)Oc1ccc(C2(c3ccc(OC(C)=O)cc3)Oc3ccccc3NC2=O)cc1`, the Potency entry is “inactive”.

In the case of `CCCCOc1ccc(C(=O)CCN2CCCCC2)cc1`, the Potency was 6.74 µM (active). On to `CCCCCCCOC(=O)c1ccc(O)cc1`, for which the Potency result was “inactive”. Regarding `C=CC(=O)OCC(O)COc1ccccc1` (stereo not given), the Potency entry was “inactive”.

As for `CC=O`, the Potency was 32.3 µM (active).

In the case of `CCc1ccc(O)c(C(C)(C)C)c1`, the Potency entry is “inactive”. On the same count and under the same terms, then `CCc1c(C(=O)O)c(=O)cnn1-c1ccc(Cl)cc1`, with “inactive”; and `Cc1cc(C)c(C=O)c(C)c1`, with “inactive”.

Turning to `Brc1ccccn1`, the Potency entry was “inactive”. Regarding `CCCCN(C)C`, the Potency entry is “inactive”. With `O=C1OC(=O)c2ccc3c4c(ccc1c24)C(=O)OC3=O`, the Potency entry is “inactive”. Still for that read-out and setting: then `CCCCCCCCCC(=O)N(C)C`, with “inactive”. Consider `C=C/C=C/C=C/CCCCC`, for which the activity change, negative = cytotoxic is 24.6% [at 15.8 µM]. Consider `CC(C)(C)c1cc(CCC(=O)NCCCCCCNC(=O)CCc2cc(C(C)(C)C)c(O)c(C(C)(C)C)c2)cc(C(C)(C)C)c1O`, for which the Potency entry is “inactive”.

As for `C[Si](C)(C)Cl`, the Potency entry is “inactive”. Same read-out and setting: the entry for `CC1=CCC(=O)O1` is “inactive”; for `CCCCCCCCCCCCCCCC` it is “inactive”; for `CC(C)=CCCC(C)O` (stereo not given) it is “inactive”. `CCOCOCC`: the Potency result is “inactive”. On to `C=CC(=C)CC/C=C(\C)CCC=C(C)C`, for which the activity change, negative = cytotoxic was -6.2% [at 15.8 µM]. As to `CCCC(C)CCC(C)=O` (stereo not given), the Potency entry is “inactive”. The same measure, in the same setting: then `C[C@H]1O[C@@H](O[C@H]2[C@@H](O)C[C@H](O[C@H]3[C@@H](O)C[C@H](O[C@H]4CC[C@@]5(C)[C@H](CC[C@@H]6[C@@H]5C[C@@H](O)[C@]5(C)[C@@H](C7=CC(=O)OC7)CC[C@]65O)C4)O[C@@H]3C)O[C@@H]2C)C[C@H](O)[C@@H]1O`, with “inactive”. Regarding `COC(=O)[C@]1(C)CCC[C@@]2(C)[C@H]1CC=C1C=C(C(C)C)CC[C@@H]12`, the Potency result was “inactive”.

As to `CC(C)(C)C1=CC(=O)C=C(C(C)(C)C)C1=O`, the Potency entry was “inactive”.

For the origin of these results see PubChem BioAssay (Tox21).
